# PubChem BioAssay (EPA / NIEHS)
# Values joined by “and” are separate entries in the source; they are usually repeats but may differ in a detail not shown here. Equal values may be shown once. Active and inactive are the calls of the source. How the source made its calls: active means hit-call score of the fitted dose curve at least 0.9, where 1 is the maximum; inactive means score below 0.9.
# Read-out: Intercellular Adhesion Molecule 1 (ICAM1), ICAM1 (gene 3383)
# Test: BSK_BE3C_ICAM1: BioMAP Diversity Plus: BE3C Assay for Intercellular Adhesion Molecule 1 (ICAM1) Biomarker Activity (AID 2284278)
# Settings: primary human bronchial epithelial cells
# Protocol: BSK_BE3C is a cell-based, multiplexed-readout assay that uses bronchial epithelial cell, a human lung primary cell, with measurements taken at 24 hours after chemical dosing in a 96-well plate.BSK_BE3C_ICAM1 is an assay component measured in the BSK_BE3C assay. It measures ICAM-1 antibody related to regulation of gene expression using ELISA technology.Data from the assay component BSK_BE3C_ICAM1 was analyzed at the endpoint, BSK_BE3C_ICAM1, in the positive analysis fitting direction relative to DMSO as the negative control and baseline of activity. Using a type of binding reporter, gain or loss-of-signal activity can be used to understand protein changes. To generalize the intended target to other relatable targets, this assay endpoint is annotated to the 'cell adhesion molecules' intended target family, where the subfamily is 'Immunoglobulin CAM'.
# The levels of cell surface (or secreted, indicated by the prefix "s") biomarker endpoints were measured by ELISA. Overt cytotoxicity to cells in confluent adherent cultures (all systems other than the BT system) was assessed by measuring total protein levels using sulforhodamine B (SRB) staining in parallel cultures at the time of biomarker measurements, indicated as SRB endpoints. For proliferation assays for adherent cell types, individual cell types are cultured at sub-confluence and relative cell numbers quantified by SRB staining at time points optimized for each system (48 h: 3C and CASM3C systems; 72 h: BT and HDF3CGF systems; 96 h: SAg system). SRB was performed by staining cells with 0.1% SRB after fixation with 10% TCA and reading wells at 560 nm.Viability and proliferation of PBMC (T cells) was quantified by Alamar Blue reduction for the SAg and BT systems. For PBMC viability (referred to as PBMC Cytotoxicity within the assay endpoint names), cells were plated (75,000/well in a 96-well plate) and then chemical samples added for 1 h before addition of activators, SEB and TSST-1 (20 ng/mL final concentration each). Cells were incubated for 90 h. Then, Alamar Blue (20 uL/well) (Invitrogen, Cat DAL1100) was added for 6 h, and the plates were read with a fluorescence microplate reader at 546/580 nm (excitation/emission). For PBMC proliferation, cells were plated and activated as above but incubated for only 16 h prior to addition of Alamar Blue. Plates were read after 6 h.
SMILES,outcome,AC50
O=C(O)CCC(F)(F)C(F)(F)C(F)(F)C(F)(F)C(F)(F)F,inactive,
CN(CCO)S(=O)(=O)C(F)(F)C(F)(F)C(F)(F)C(F)(F)C(F)(F)C(F)(F)C(F)(F)C(F)(F)F,inactive,
Oc1ccc(Cc2ccccc2O)cc1,inactive,
OCC(F)(F)C(F)(F)C(F)(F)C(F)(F)C(F)(F)C(F)(F)C(F)(F)C(F)(F)C(F)(F)C(F)(F)C(F)(F)F,inactive,
CN(Cc1cnc2nc(N)nc(N)c2n1)c1ccc(C(=O)N[C@@H](CCC(=O)O)C(=O)O)cc1,inactive,
O=P(O)(O)CCC(F)(F)C(F)(F)C(F)(F)C(F)(F)C(F)(F)C(F)(F)C(F)(F)C(F)(F)F,inactive,
O=C(CC(=O)C(F)(F)C(F)(F)C(F)(F)F)c1cccs1,,42.2 µM (active) and 35.1 µM (active)
Oc1c(Cl)cc(Cl)cc1Sc1cc(Cl)cc(Cl)c1O,,5.56 µM (active) and 6.58 µM (active)
O=S(=O)(O)C(F)(F)C(F)(F)C(F)(F)C(F)(F)C(F)(F)C(F)(F)C(F)(F)C(F)(F)C(F)(F)C(F)(F)F,inactive,
O=C(O)C(F)(F)OC(F)(F)C(F)(F)OC(F)(F)C(F)(F)OC(F)(F)C(F)(F)C(F)(F)C(F)(F)F,,6.39 µM (active) and 5.8 µM (active)
O=C1NS(=O)(=O)c2ccccc21,inactive,
CCCCCCCCCCCC,,7.01 µM (active) and 6.7 µM (active)
O=C(O)CCC(F)(F)C(F)(F)C(F)(F)C(F)(F)C(F)(F)C(F)(F)F,inactive,
O=P(O)(O)CCC(F)(F)C(F)(F)C(F)(F)C(F)(F)C(F)(F)C(F)(F)F,inactive,
C=CC(=O)OCCC(F)(F)C(F)(F)C(F)(F)C(F)(F)C(F)(F)C(F)(F)C(F)(F)C(F)(F)F,inactive,
